# Source: PubChem BioAssay (NCATS)
# Inconclusive results are not listed. Entries that show only a call come without a potency. Activity calls are given as the source filed them. Unless noted, the call rests on the fitted dose curve.
# What was measured:
# [1] = target: Bile acid receptor (Homo sapiens) (UniProt Q96RI1); assay: qHTS assay for small molecule agonists of farnesoid X receptor signaling (AID 588527); conditions: HEK293T FXR-UAS-bla, beta-lactamase ratio, 16 h; activation: stronger effect = higher value
# In short: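 Quantitative HTS used FXR-UAS-bla HEK293T cells with 16 h compound incubation at 37 C. EC50 values came from concentration-response curves normalized to chenodeoxycholic acid.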
# [2] = target: Peroxisome proliferator-activated receptor delta (Homo sapiens) (UniProt Q03181); assay: qHTS assay for small molecule agonists of peroxisome proliferator-activated receptor delta signaling (AID 588534)
# In short: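 Cells carrying a PPAR-delta beta-lactamase reporter were treated with compounds for 18 h at 37 °C in agonist mode. CCF4 fluorescence was read after 2 h; EC50 and efficacy from Hill fits.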
# [3] = qHTS for Inhibitors of the Functional Ribonucleoprotein Complex (vRNP) of Lassa (LASV) Arenavirus: LASV Primary Screen - GLuc reporter signal (AID 1347082; calls by dose curve; tested in HEK293 reporter line; further: nearly all actives have a fitted effect of over 60% in size)
# [4] = qHTS for Inhibitors of the Functional Ribonucleoprotein Complex (vRNP) of Lassa (LASV) Arenavirus: Viability assay - alamar blue signal for LASV Primary Screen (AID 1347083; calls by dose curve; tested in HEK293 reporter line; further: nearly all actives have a fitted effect of over 80% in size)
# [5] = qHTS for Inhibitors of the Functional Ribonucleoprotein Complex (vRNP) of Lymphocytic Choriomeningitis Arenaviruses (LCMV): Viability assay - alamar blue signal for LCMV Primary Screen (AID 1347085; calls by dose curve; tested in HEK293 reporter line; further: nearly all actives have a fitted effect of over 80% in size)
# [6] = target: Nucleoprotein (Lymphocytic choriomeningitis virus (strain Armstrong)) (UniProt P09992); assay: qHTS for Inhibitors of the Functional Ribonucleoprotein Complex (vRNP) of Lymphocytic Choriomeningitis Arenaviruses (LCMV): LCMV Primary Screen - GLuc reporter signal (AID 1347086); further: nearly all actives have a fitted effect of over 70% in size
# [7] = qHTS profiling for inhibitors of Plasmodium falciparum (3D7) proliferation (AID 743322);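 further: infected erythrocytes exposed to compound for 72 h before lysis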; conditions: P. falciparum 3D7 proliferation; at 28.7 µM (top of the series)
# In short: (§1)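 Erythrocytes infected with P. falciparum (0.3% parasitemia, 2.5% hematocrit) incubated with compounds 72 h at 37 C, 5% CO2. Lysis with saponin/Triton buffer containing SYBR Green I, overnight at room temperature in the dark; DNA fluorescence (485/535 nm) normalised to 0.29 uM artemisinin and DMSO.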
# [8] = qHTS profiling for inhibitors of Plasmodium falciparum (DD2) proliferation (AID 743323; call rule not given here); conditions: lower = more inhibition; at 28.7 µM (top of the series)
# In short: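 Parasite proliferation measured via DNA-dye fluorescence, as uninfected erythrocytes lack DNA. Cultures at 0.3% parasitemia and 2.5% hematocrit incubated 72 h with compound; signal scaled between vehicle and 0.29 uM artemisinin wells.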
# [9] = qHTS profiling for inhibitors of Plasmodium falciparum (HB3) proliferation (AID 743324; active means well fitted curve in the direction sought with a large enough effect; inactive means no such curve, though single readings can be large or run the other way); conditions: Plasmodium falciparum HB3 blood-stage proliferation; at 28.7 µM (top of the series)
# In short: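 P. falciparum HB3 grown in erythrocytes (0.3% parasitemia, 2.5% hematocrit final) with compound for 72 h at 37 C, 5% CO2. Parasite DNA detected by SYBR Green after saponin/triton lysis overnight; normalized to 0.29 uM artemisinin and DMSO.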
# [10] = qHTS profiling of the MIPE4 collection as inhibitors of Plasmodium falciparum (3D7) proliferation (AID 743344; call rule not given here); conditions: P. falciparum 3D7 in erythrocytes, SYBR Green DNA fluorescence, 72 h; at 28.5 µM (top of the series) unless noted
# In short: as §1
# [11] = qHTS profiling of the MIPE4 collection as inhibitors of Plasmodium falciparum (DD2) proliferation (Rep 2) (AID 743346; call rule not given here); conditions: P. falciparum Dd2 in erythrocytes, SYBR Green DNA, 72 h; at 28.5 µM (top of the series) unless noted
# In short: as §1
# [12] = qHTS profiling of the MIPE4 collection as inhibitors of Plasmodium falciparum (HB3) proliferation (AID 743347; call rule not given here); conditions: P. falciparum HB3 in erythrocytes, SYBR Green DNA, 72 h; at 28.5 µM (top of the series) unless noted
# In short: as §1
# Sequence of Peroxisome proliferator-activated receptor delta (Homo sapiens) (Q03181 whole entry, looked up): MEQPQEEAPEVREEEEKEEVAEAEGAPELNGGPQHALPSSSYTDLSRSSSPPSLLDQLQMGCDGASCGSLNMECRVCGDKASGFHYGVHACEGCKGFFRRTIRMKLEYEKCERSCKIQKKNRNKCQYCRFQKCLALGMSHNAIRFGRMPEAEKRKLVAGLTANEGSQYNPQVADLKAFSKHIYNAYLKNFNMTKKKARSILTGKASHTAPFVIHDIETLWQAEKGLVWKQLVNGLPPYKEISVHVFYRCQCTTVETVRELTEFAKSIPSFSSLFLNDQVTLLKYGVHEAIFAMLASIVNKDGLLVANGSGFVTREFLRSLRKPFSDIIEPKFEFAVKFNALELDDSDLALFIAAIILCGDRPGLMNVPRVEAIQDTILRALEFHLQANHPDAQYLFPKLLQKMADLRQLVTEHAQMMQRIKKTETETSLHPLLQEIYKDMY
# Sequence of Nucleoprotein (Lymphocytic choriomeningitis virus (strain Armstrong)) (P09992 whole entry, looked up): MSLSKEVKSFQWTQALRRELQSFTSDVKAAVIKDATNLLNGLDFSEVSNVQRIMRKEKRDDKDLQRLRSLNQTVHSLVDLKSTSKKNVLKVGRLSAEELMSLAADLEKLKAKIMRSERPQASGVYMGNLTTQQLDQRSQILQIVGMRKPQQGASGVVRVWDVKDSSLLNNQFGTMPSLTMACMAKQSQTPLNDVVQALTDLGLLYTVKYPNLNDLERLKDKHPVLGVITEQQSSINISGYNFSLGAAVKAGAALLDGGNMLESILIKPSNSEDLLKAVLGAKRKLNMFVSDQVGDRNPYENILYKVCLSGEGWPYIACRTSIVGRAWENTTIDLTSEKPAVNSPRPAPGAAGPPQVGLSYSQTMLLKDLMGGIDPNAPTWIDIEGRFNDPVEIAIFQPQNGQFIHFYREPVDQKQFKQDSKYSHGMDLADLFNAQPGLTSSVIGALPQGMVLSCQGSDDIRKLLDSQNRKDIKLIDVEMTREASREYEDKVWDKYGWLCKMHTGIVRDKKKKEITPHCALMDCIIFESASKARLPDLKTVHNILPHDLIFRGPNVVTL
# Sequence of Bile acid receptor (Homo sapiens) (Q96RI1 whole entry, looked up): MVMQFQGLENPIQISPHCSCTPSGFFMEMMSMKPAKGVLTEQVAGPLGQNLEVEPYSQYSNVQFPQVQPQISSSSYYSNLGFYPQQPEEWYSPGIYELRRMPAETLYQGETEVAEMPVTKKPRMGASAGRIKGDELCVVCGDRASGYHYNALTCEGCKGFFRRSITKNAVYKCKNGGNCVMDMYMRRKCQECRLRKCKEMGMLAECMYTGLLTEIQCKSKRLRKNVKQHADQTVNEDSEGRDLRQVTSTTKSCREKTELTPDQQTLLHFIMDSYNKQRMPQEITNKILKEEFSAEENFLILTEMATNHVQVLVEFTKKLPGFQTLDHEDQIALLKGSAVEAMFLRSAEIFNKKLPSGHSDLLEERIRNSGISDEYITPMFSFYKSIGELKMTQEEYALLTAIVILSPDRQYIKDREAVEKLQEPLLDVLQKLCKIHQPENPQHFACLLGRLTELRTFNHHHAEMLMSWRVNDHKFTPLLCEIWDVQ
SMILES,activation [1],Potency [2],Potency [3],Potency [4],Potency [5],Potency [6],remaining parasite growth % (stronger effect = lower value) [7] [%],"activity, percent of control [8] [%]","remaining proliferation (% of control), lower = more inhibition [9] [%]","parasite growth, % of DMSO control [10] [%]","parasite growth, % of control (lower = inhibition) [11] [%]","growth, % of control [12] [%]"
NCCO/C=C/[C@H](N)C(=O)O,4.46% (inactive),inactive,inactive,inactive,inactive,inactive,,,,,,
CC(=O)N(O)CCCP(=O)(O)O,,,inactive,inactive,inactive,inactive,13.5,10.8,8.45,13.6,18.1,13
CS(C)=O,-2.1% (inactive),inactive,inactive,inactive,inactive,inactive,,,,,,
COc1cc(CNC(=O)CCCCC=CC(C)C)ccc1O,,,inactive,inactive,inactive,inactive,,,,92.4,129,105
CC(C)=CCC/C(C)=C/CC/C(C)=C/CO,,inactive,inactive,inactive,inactive,inactive,,,,,,
O=C1CCc2ccccc2O1,,inactive,inactive,inactive,inactive,inactive,,,,,,
c1ccc(CSCc2ccccc2)cc1,,inactive,inactive,inactive,inactive,inactive,,,,,,
